Each structure is given as a SMILES string. Hit rate of the full screen: of about 310,000 compounds, about 14,000 (4.5%) showed an effect of 50% or more. Effects have a minus sign here. For the sample, strong results were picked, then their nearest neighbours and some compounds at random.
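Also: peak tail current of the secondary pulse compared with the same well before compound.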

For the test, the target named is human ether-à-go-go-related gene (hERG) potassium channel (human, UniProt Q12809). The experiment in a line: primary screen, population patch clamp on CHO cells stably expressing hERG; higher = less effect of the substance.
human ether-à-go-go-related gene (hERG) potassium channel, sequence (Q12809 whole entry, looked up): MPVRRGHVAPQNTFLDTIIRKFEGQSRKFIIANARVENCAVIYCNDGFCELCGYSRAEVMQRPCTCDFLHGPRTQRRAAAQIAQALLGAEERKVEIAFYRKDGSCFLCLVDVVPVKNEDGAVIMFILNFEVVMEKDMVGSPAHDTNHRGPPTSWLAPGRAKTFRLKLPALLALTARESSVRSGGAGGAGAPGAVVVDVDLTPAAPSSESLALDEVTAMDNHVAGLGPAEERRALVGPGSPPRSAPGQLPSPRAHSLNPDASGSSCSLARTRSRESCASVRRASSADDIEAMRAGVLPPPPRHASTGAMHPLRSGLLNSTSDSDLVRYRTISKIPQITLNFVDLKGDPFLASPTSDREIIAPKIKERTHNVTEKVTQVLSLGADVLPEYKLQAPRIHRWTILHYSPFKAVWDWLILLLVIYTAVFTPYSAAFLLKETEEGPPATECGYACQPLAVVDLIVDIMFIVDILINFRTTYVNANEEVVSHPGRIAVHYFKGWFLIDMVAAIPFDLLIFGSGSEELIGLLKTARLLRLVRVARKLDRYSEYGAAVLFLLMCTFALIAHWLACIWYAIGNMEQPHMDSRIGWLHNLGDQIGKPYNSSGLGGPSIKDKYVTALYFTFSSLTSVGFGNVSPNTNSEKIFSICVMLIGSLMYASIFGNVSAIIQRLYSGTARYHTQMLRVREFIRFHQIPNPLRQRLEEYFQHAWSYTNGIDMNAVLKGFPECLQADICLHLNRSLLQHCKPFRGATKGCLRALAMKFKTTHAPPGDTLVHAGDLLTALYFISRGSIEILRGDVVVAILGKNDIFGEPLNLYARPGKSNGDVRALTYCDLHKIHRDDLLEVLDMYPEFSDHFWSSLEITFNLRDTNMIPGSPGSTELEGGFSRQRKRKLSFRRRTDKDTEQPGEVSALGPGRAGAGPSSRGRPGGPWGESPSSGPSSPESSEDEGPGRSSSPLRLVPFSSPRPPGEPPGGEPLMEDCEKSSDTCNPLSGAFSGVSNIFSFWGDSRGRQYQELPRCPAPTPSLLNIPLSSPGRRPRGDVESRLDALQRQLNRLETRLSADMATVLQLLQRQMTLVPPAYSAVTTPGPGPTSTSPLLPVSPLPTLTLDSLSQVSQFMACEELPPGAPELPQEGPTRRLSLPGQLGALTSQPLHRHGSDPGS
For the molecule `NC(=O)c1ccccc1OCC(=O)N1CCCc2ccccc21`, the “hERG current change (%, negative = inhibition) at 10uM” value was 14.5%.

On to `O=C(NCCS(=O)(=O)N1CCc2ccccc2C1)c1ccccc1`, for which the “hERG current change (%, negative = inhibition) at 10uM” value amounted to -23%.

In the case of `Cl.c1ccc(NNC2=NCCCCC2)cc1`, the “hERG current change (%, negative = inhibition) at 10uM” value was 8.92%.

In the case of `COc1ccccc1NC(CC(=O)c1ccccc1)C(=O)OCC(=O)c1ccc(Br)cc1` (centres unmarked), the “hERG current change (%, negative = inhibition) at 10uM” value is -3.81%.

`CC(C)(C)NC(=O)C(c1ccc(O)cc1)N(C(=O)CCC(=O)Nc1nccs1)c1cccc(F)c1` (centres unmarked): the “hERG current change (%, negative = inhibition) at 10uM” value was determined as 16.8%.

For `CC(C)/C=C/CN1CCN(CCCc2ccccc2)C(CCO)C1` (centres unmarked), the “hERG current change (%, negative = inhibition) at 10uM” value was -73.4%.

With `CC(NC(=O)c1ccco1)c1nc(-c2ccccc2Cl)no1` (centres unmarked), the “hERG current change (%, negative = inhibition) at 10uM” value is recorded as 3.9%.

In the case of `COc1ccc(/C=C/C(=O)NCC(=O)N/N=C/c2cccs2)cc1`, the “hERG current change (%, negative = inhibition) at 10uM” value is on record as 0.0661%.

Turning to `O=C(NCc1ccccc1)C1=C[C@H](c2csc3ccccc23)C[C@H](OCCCCO)O1`, the “hERG current change (%, negative = inhibition) at 10uM” value is listed as -12.5%.

Consider `CCCNC(=O)COc1ccc2c(=O)c(Oc3ccccc3F)coc2c1`, for which the “hERG current change (%, negative = inhibition) at 10uM” value is recorded as -61.6%.

Consider `O=C(C1=NN(c2ccccc2)C2C(=O)N(c3cccc(Cl)c3)C(=O)C12)c1ccccc1` (centres unmarked), for which the “hERG current change (%, negative = inhibition) at 10uM” value is listed as 1.55%.

Regarding `CC1CC(C)CN(C(=O)COC(=O)c2ccc3c(c2)C(=O)N(Cc2ccco2)C3=O)C1` (centres unmarked), the “hERG current change (%, negative = inhibition) at 10uM” value is -68.7%.

On to `CC(C)c1ccc(CNc2ccc3c(c2)ncn3C)cc1`, for which the “hERG current change (%, negative = inhibition) at 10uM” value is 9.16%.

`CCN(CC)c1ccc(NC(=O)c2cnc3ccccn3c2=O)c(C)c1`: the “hERG current change (%, negative = inhibition) at 10uM” value is listed as 4.51%.

Regarding `Cc1c2ccccc2nc2ccccc12`, the “hERG current change (%, negative = inhibition) at 10uM” value is listed as -1.84%.

With `O=C(Nc1ccc(-c2nnc3n2CCCCC3)cc1)c1ccco1`, the “hERG current change (%, negative = inhibition) at 10uM” value was 5.26%.

As for `O=C(Nc1ccccc1)OCCOc1ccccc1`, the “hERG current change (%, negative = inhibition) at 10uM” value stood at -17.8%.

`O=C(NC(=O)c1ccccc1F)Nc1nc(-c2cccs2)cc(C(F)(F)F)n1`: the “hERG current change (%, negative = inhibition) at 10uM” value is given as 4.49%.

Take `N#Cc1ccc(CN2CCN(C(=O)Cn3nc(C(N)=O)c4ccccc4c3=O)CC2)cc1`: the “hERG current change (%, negative = inhibition) at 10uM” value is on record as -70%.

For `O=C(O)c1ccccc1Sc1ncnc2sccc12`, the “hERG current change (%, negative = inhibition) at 10uM” value is listed as 9.7%.

With `COC(=O)c1cc(OC)c(OC)cc1NCC(=O)Nc1cccc(C(F)(F)F)c1`, the “hERG current change (%, negative = inhibition) at 10uM” value is listed as 13.8%.

`COC(=O)CSc1nnc(COc2cccc3ccccc23)o1`: the “hERG current change (%, negative = inhibition) at 10uM” value was 13.6%.

In the case of `Cc1sc2ncnc(NCCCN3CCCC3=O)c2c1C`, the “hERG current change (%, negative = inhibition) at 10uM” value is recorded as 3.27%.

Consider `COc1cc(C(=O)Nc2cc(C(F)(F)F)ccc2N2CCOCC2)ccc1O`, for which the “hERG current change (%, negative = inhibition) at 10uM” value was found to be -26.6%.

With `Nc1nc2c(ncn2C2C[C@H](O)[C@@H](CO)O2)c(=O)[nH]1` (some centres unmarked), the “hERG current change (%, negative = inhibition) at 10uM” value is on record as 14.4%.

On to `O=C(Nc1nnc(CCN2CCCCC2)s1)c1cccc(Cl)c1`, for which the “hERG current change (%, negative = inhibition) at 10uM” value is given as -10.8%.

Regarding `Cc1ccc2nc3nc(NCC4CCCO4)c(C(=O)NC4CCCC4)cc3c(=O)n2c1` (centres unmarked), the “hERG current change (%, negative = inhibition) at 10uM” value is -75.6%.

With `Cc1cc(C)n2nc(C(=O)OCC(=O)Nc3ccc4c(c3)OCO4)nc2n1`, the “hERG current change (%, negative = inhibition) at 10uM” value is on record as -1.59%.

Turning to `Cc1ccc(NC(=O)NCc2ccccn2)cc1`, the “hERG current change (%, negative = inhibition) at 10uM” value is given as 37.7%.

On to `COC(=O)NC1(C(=O)O)CCCC1`, for which the “hERG current change (%, negative = inhibition) at 10uM” value was -0.802%.

`O=C(c1ccc(Cl)cc1)N1CCN(c2cccc3[nH]ccc23)CC1`: the “hERG current change (%, negative = inhibition) at 10uM” value is given as 3.68%.

As for `Oc1c(C(c2cccs2)N2CCN(c3ccc(F)cc3)CC2)sc2ncnn12` (centres unmarked), the “hERG current change (%, negative = inhibition) at 10uM” value is recorded as -66%.

In the case of `COc1ccccc1C1C2=C(CCCC2=O)N(CC(=O)O)C2=C1C(=O)CCC2`, the “hERG current change (%, negative = inhibition) at 10uM” value is reported as 15.9%.

On to `CCOc1ccccc1-n1c(CN2CCN(C(=O)c3ccco3)CC2)nc2ccccc2c1=O`, for which the “hERG current change (%, negative = inhibition) at 10uM” value was -26.2%.

For `O=C(CSc1ccccc1)Nc1cccc(S(=O)(=O)N2CCOCC2)c1`, the “hERG current change (%, negative = inhibition) at 10uM” value is on record as -25.4%.

Regarding `CN(C1CCCC1)C1CCN(C(=O)CNC(=O)/C=C/c2cccc(C(F)(F)F)c2)CC1`, the “hERG current change (%, negative = inhibition) at 10uM” value is listed as -62.6%.

For `Cn1nnnc1P(=O)(c1ccccc1)c1ccccc1`, the “hERG current change (%, negative = inhibition) at 10uM” value is on record as 7.84%.

`COc1ccc(OC)c(CNc2ccc(F)c(Cl)c2)c1`: the “hERG current change (%, negative = inhibition) at 10uM” value is reported as 2.7%.

Turning to `CCOC(=O)C(C)/C(C)=N/NC(N)=S` (centres unmarked), the “hERG current change (%, negative = inhibition) at 10uM” value is given as 14.4%.

Take `Cc1ccc2c(c1)C1CN(C)CCC1N2C(=O)Cc1cccs1.Cl` (centres unmarked): the “hERG current change (%, negative = inhibition) at 10uM” value is -46.9%.

As for `N#Cc1nc(COc2ccc(Cl)cc2)oc1N1CCCC1`, the “hERG current change (%, negative = inhibition) at 10uM” value came to -38.9%.

As to `Cc1ccnc(Nc2nc3ccccc3s2)n1`, the “hERG current change (%, negative = inhibition) at 10uM” value was found to be -4.71%.

Turning to `CC(C)Cn1c(N)c(C(=O)COC(=O)/C=C/c2cccs2)c(=O)n(C)c1=O`, the “hERG current change (%, negative = inhibition) at 10uM” value stood at -49.9%.

Consider `COc1cccc(-c2cnc(NCc3cc(Cl)ccc3O)n2C)c1.O=C(O)C(=O)O`, for which the “hERG current change (%, negative = inhibition) at 10uM” value is -24.1%.

(Values after PMC4336329 (PLoS ONE, 2015).)
